PrPC TRFRET – inhibitors of human cell surface prion protein PrPC; P04156; TR-FRET read-out; inhibition, % at 13.8 µM; 370,000 compounds, 0.43% hits; AID 720596; in the data active means inhibition above about 24%; further: 0% = median of the test wells and 100% = reference compound wells
Y pestis TopoI – Y. pestis Topo-I inhibition via cleavage products. Y. pestis Topo-I cleavage product accumulation, plate reader. activity, % at 10 µM. 360,000 compounds, 0.064% hits; in the data active means activity above about 50%, passing the limit was not always enough
Mtb FBA inh – inhibits M. tuberculosis FBA enzyme. P9WQA3. purified M. tuberculosis FBA, fluorescence read-out. inhibition, % at 1 µM. 360,000 compounds, 2.3% hits; in the data active means inhibition above about 27%;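 further: 0% = vehicle and 100% = reference inhibitor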
Target sequence (P9WQA3 whole entry, looked up): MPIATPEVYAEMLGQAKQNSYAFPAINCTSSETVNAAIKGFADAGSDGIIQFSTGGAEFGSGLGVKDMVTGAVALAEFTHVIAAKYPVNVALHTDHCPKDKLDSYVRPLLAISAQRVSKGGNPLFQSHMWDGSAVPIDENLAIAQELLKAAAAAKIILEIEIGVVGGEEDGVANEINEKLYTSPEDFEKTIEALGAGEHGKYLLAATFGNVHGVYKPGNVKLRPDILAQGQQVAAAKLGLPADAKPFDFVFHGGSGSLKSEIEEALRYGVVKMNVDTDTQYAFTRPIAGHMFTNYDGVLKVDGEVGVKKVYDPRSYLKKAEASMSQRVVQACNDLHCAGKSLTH
PrP 5UTR inh – inhibition of PrP 5' UTR reporter expression. cell-based PrP 5' UTR mRNA reporter, plate reader. inhibition, % (concentration not given with the values). 340,000 compounds, 0.35% hits. AID 488862; in the data active means inhibition above about 52%; further: 0 = median of the neutral control wells
GDH-TPI inh – GDH-TPI coupled enzyme inhibition counter-screen; inhibition, % at 4.8 µM; 360,000 compounds, 1.2% hits; GDH-TPI coupled enzyme counterscreen, NADH absorbance; AID 588335; in the data active means inhibition above about 30%;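 further: 0% = DMSO wells and 100% = wells lacking the enzyme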
Mtb hypoxia rep – reduces hypoxia-regulated biosensor signal in M. tuberculosis | M. tuberculosis hypoxia-regulated fluorescent reporter, fluorescence | fluorescence inhibition, % (no concentration beside the values) | 300,000 compounds, 0.1% hits | AID 1159583; in the data active means fluorescence inhibition mostly above about 23%, no sharp cut-off; inactive means mostly below about 17%
Numbers without * were called inactive. Only some compounds are listed: those with a hit (about 3.8% of all), similar ones and a draw of the others.

`Cc1ccc2cc(C3C(C#N)=C(N)Oc4c3ccc3cccnc43)c(=O)[nH]c2c1` (stereo not drawn) gave Y pestis TopoI 8, Mtb FBA inh 4, PrP 5UTR inh -4, GDH-TPI inh 35* and Mtb hypoxia rep 2.
For CCN(C(=O)c1cc2c(=O)n3ccccc3nc2n1C)C1CCCCC1 the results were PrPC TRFRET -17, Y pestis TopoI 6, Mtb FBA inh active, PrP 5UTR inh -26, GDH-TPI inh 1 and Mtb hypoxia rep -2.
Screening Cc1c(O)ccc2c(-c3ccccc3)cc(=O)oc12 returned PrPC TRFRET -11, Y pestis TopoI 3, Mtb FBA inh 11, PrP 5UTR inh -5, GDH-TPI inh 11 and Mtb hypoxia rep 8.
CN(C)c1ccc(C(=O)OCC(=O)c2ccc[nH]2)cc1 was read as PrPC TRFRET -1, Y pestis TopoI 5, Mtb FBA inh 1, PrP 5UTR inh -75, GDH-TPI inh 31* and Mtb hypoxia rep 6.
Screening CC(=NNC(=O)c1ccn(C)n1)c1ccco1 returned Mtb hypoxia rep 6.
For COc1ccc(-c2oc3ncnc(NCCN4CCOCC4)c3c2-c2ccc(OC)cc2)cc1 the results were Y pestis TopoI 33, Mtb FBA inh 12, PrP 5UTR inh -1, GDH-TPI inh 12 and Mtb hypoxia rep 1.
Cc1cc(N)n(-c2ccc(Cl)cc2)n1 was read as PrPC TRFRET 7, Y pestis TopoI -6, Mtb FBA inh -5, PrP 5UTR inh -27, GDH-TPI inh 5 and Mtb hypoxia rep 2.
Screening CCOc1ccc(N(CC(=O)NN=Cc2cccnc2)S(C)(=O)=O)cc1 returned Mtb hypoxia rep -8.
`CCC(C)n1c(O)c(C=NCCc2ccccc2)c(=O)[nH]c1=S` (stereo not drawn) gave PrPC TRFRET 2, Y pestis TopoI 1, Mtb FBA inh 0, PrP 5UTR inh -14, GDH-TPI inh 55* and Mtb hypoxia rep 1.
CCCCn1c(=O)[nH]c(=O)c2c1nc(-c1ccc(C#N)cc1)n2C1CCCC1 was read as PrPC TRFRET -5, Y pestis TopoI 2, Mtb FBA inh 166*, PrP 5UTR inh 0 and GDH-TPI inh 7.
Screening Brc1c(CSc2nncn2-c2ccccc2)nc2sccn12 returned PrPC TRFRET -8, Y pestis TopoI 5, Mtb FBA inh 1, PrP 5UTR inh -44, GDH-TPI inh -9 and Mtb hypoxia rep 1.
`CN(C)N=Cc1c(O)ccc2ccccc12` gave Mtb hypoxia rep 2.
Screening C[C@@]12CCCC(O1)C(C(O)c1ccccc1)O2 (stereo partly drawn) returned Mtb hypoxia rep 12.
For C#CCOCCOCCOCCNc1nc(N2CCOCC2)nc(N2CCN(C(=O)CCCCCCCCCCNC(=O)C(CO)n3cc(CCCSC)nn3)CC2)n1 (stereo not drawn) the results were Mtb hypoxia rep -3.
`O=C(N/N=C/c1ccc2c(c1)OCO2)c1ccc2c(c1)OCCO2` gave PrPC TRFRET 21, Y pestis TopoI -4, Mtb FBA inh 3, PrP 5UTR inh -30 and GDH-TPI inh 42*.
C/C(=N\Nc1ccc(S(=O)(=O)N2CCCCC2)cn1)c1ccc(O)cc1 was read as PrPC TRFRET 1, Y pestis TopoI -2, Mtb FBA inh 0, PrP 5UTR inh -12 and GDH-TPI inh 34*.
CC#CCN1c2ccccc2[C@]23CC(C(=O)OC)N(C(=O)NCCBr)C2=NC(C(=O)OC)=C(C(=O)OC)C13 (stereo partly drawn) was read as Mtb hypoxia rep 9.
Screening O=C(/C=C/c1ccco1)NC(=S)Nc1ccccn1 returned PrPC TRFRET -7, Y pestis TopoI 3, Mtb FBA inh 1, PrP 5UTR inh -39, GDH-TPI inh 40* and Mtb hypoxia rep 4.
`C#CCNC(=O)C1=CC(c2ccccc2)CC(OCCCCO)O1` (stereo not drawn) gave Mtb hypoxia rep 8.
For CCCn1c(-c2ccc[nH]c2=O)nc2cc(C)c(C)cc21 the results were PrPC TRFRET 3, Y pestis TopoI -7, Mtb FBA inh 115*, PrP 5UTR inh -60, GDH-TPI inh 2 and Mtb hypoxia rep 7.
For CS(=O)(=O)Nc1ccc(C2=NN(C(=O)CCCC(=O)O)C(c3cccs3)C2)cc1 (stereo not drawn) the results were PrPC TRFRET -6, Y pestis TopoI -5, Mtb FBA inh active, PrP 5UTR inh -62, GDH-TPI inh 11 and Mtb hypoxia rep 4.
For COCc1cc(=O)n2[nH]cc(-c3ccccc3)c2n1 the results were PrPC TRFRET -2, Y pestis TopoI -2, Mtb FBA inh 133*, PrP 5UTR inh -18, GDH-TPI inh 23 and Mtb hypoxia rep 6.

Compound activity from PubChem BioAssay.
